Bioassay records deposited in PubChem BioAssay by several laboratories.
GDH-TPI inh: inhibits GDH-TPI coupling enzymes, artifact for Mtb FBA screen; GDH-TPI coupled enzyme counterscreen, NADH absorbance; 360,000 compounds, 1.2% hits; inhibition, % at 4.8 µM; AID 588335; in the data active means inhibition above about 30%;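 further: 0% = DMSO wells and 100% = wells lacking the enzyme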
Autofluor counter: compound fluorescence in toxin protease inhibitor counterscreen; compound autofluorescence counterscreen, microsphere flow cytometry; active compounds read high; fluorescence intensity (test concentration not listed); 360,000 compounds, 3.1% hits; AID 624483; in the data active means fluorescence intensity above about 16000; inconclusive means no clear call, values can overlap the other calls
FBA Mtb inh: Mtb fructose-bisphosphate aldolase inhibition; purified M. tuberculosis FBA, fluorescence read-out; AID 588726; P9WQA3; 360,000 compounds, 2.3% hits; inhibition, % at 1 µM; in the data active means inhibition above about 27%;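 further: 0% = vehicle and 100% = reference inhibitor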
Target sequence (P9WQA3 whole entry, looked up): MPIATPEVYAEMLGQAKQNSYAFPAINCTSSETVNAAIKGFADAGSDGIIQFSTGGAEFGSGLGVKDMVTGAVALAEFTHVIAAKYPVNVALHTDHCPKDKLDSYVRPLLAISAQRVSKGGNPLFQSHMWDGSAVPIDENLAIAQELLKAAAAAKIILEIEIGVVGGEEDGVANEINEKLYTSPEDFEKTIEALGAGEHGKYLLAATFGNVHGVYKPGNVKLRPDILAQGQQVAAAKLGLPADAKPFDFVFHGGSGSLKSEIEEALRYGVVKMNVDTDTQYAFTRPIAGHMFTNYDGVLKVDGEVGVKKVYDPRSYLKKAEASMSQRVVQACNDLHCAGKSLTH
Anthrax LF prot: blocks Bacillus anthracis lethal factor protease; P15917; multiplex microsphere protease cleavage assay, LF; inhibition, % at 10 µM; 360,000 compounds, 0.12% hits; AID 588501; further: plate controls were buffer without enzyme for full effect and enzyme alone for no effect
BoNT-F LC inh: BoNT F light chain protease inhibition. Multiplex microsphere protease cleavage assay, flow cytometry. 360,000 compounds, 0.22% hits. AID 588497. inhibition, % at 10 µM; in the data active means inhibition above about 35%, passing the limit was not always enough; inconclusive means no clear call, values can overlap the other calls; further: plate controls were buffer without enzyme for full effect and enzyme alone for no effect
BoNT-A LC inh2: BoNT A light chain protease inhibition; multiplex microsphere protease substrate cleavage, flow cytometry; inhibition, % at 10 µM; 360,000 compounds, 0.17% hits; AID 588499; further: plate controls were buffer without enzyme for full effect and enzyme alone for no effect
* hit, by the source's call; ? = inconclusive; . = no result given; + = active, no number. Sampled rows, rich in hits. Any-hit rate of the full collection: about 6.6%. Unless noted, no stated cut-off is given here; in the data, active means inhibition above about 30%; inconclusive means no clear call, values can overlap the other calls; inactive means below that.

SMILES	GDH-TPI inh	Autofluor counter	FBA Mtb inh	Anthrax LF prot	BoNT-F LC inh	BoNT-A LC inh2
Cc1ccc(NC(=O)CN2C(=O)N/C(=C\c3ccco3)C2=O)cc1	34*	3841	-2	-2	7	0
CCN1C(=O)N(C)[C@@H](c2ccccc2)C(C(=O)OC)=C1C	-3	3702	-1	0	1	0
C[C@H](CO)N1C[C@H](C)[C@@H](CN(C)C(=O)c2cc(-c3ccccc3)on2)OCc2cn(nn2)CCCC1=O	-1	3788	-1	-4	-4	0
CCOC(=O)c1csc(N)c1-c1ccc([N+](=O)[O-])cc1	4	3711	-1	11	?	-3
O=S(=O)(c1cccs1)N1CN(Cc2ccc(F)cc2)c2nc3ccccc3nc21	7	3170	6	-5	-4	0
C[n+]1ccccc1/C=C/c1ccc(F)c(F)c1	35*	3528	-1	-2	12	1
CCS(=O)(=O)N1CCC(C(=O)Nc2cccc(F)c2)CC1	16	3880	2	0	17	0
Cc1nc2ccccc2n1-c1ccccc1	1	4616	-2	2	-7	0
Cc1ccc(C(=O)O/N=C\c2ccc(N3CCCCC3)c([N+](=O)[O-])c2)cc1	40*	3201	-1	-7	1	0
COc1ccc(NC(=O)c2sccc2SCc2cccc(C(F)(F)F)c2)cc1	15	8053	3	-6	-5	-1
CC(C)c1ccc(O)c(NC(=O)c2cccnc2)c1	-8	20393*	-1	-2	-1	-1
Cc1nc(CC(=O)c2ccc(O)cc2O)cs1	33*	22193*	-1	-2	-12	?
O=C(Nc1ccc2c(c1)C(=O)N(CC1CCCO1)C2=O)c1ccc(Cl)c(Cl)c1 (stereo unspecified)	12	22241*	3	0	3	?
COc1ccccc1N=c1oc2cc(O)ccc2cc1C(=O)NCC1CCCO1 (stereo unspecified)	23	5709	+	-9	-12	0
O=[N+]([O-])c1ccccc1/C=N/Nc1nccnc1Cl	14	22518*	-2	-2	0	-1
CCN(C(C)=O)c1cnc(C=NNC(N)=S)c2ccccc12	34*	2970	2	-5	1	0
Cc1nc(N2CCOCC2)c2c(C)c(C(=O)Nc3ccccc3Cl)sc2n1	31*	4154	-3	1	-3	0
COCCCNC(=O)c1nc2ccccc2c(=O)n1NC(=O)Nc1c(Cl)cccc1Cl	2	3107	1	6	-5	-4
COc1ccccc1NC(=O)c1cccnc1	5	3025	5	-5	-14	0
COc1ccc(CCN(Cc2cc3cccc(C)c3[nH]c2=O)C(=O)NC2CCCCC2)cc1OC	8	23128*	2	1	-1	0
O=c1[nH][nH]c(=O)c2nc(Nc3ccccc3)ncc12	10	3633	-1	-3	-2	0
Cc1ccc(CNC(=O)CN2C(=O)C3(OCCCO3)c3ccccc32)cc1	1	11499	4	-21	40*	38*
CN(CC(=O)NCc1ccccc1Cl)S(=O)(=O)c1ccc2c(c1)n(C)c(=O)c(=O)n2C	12	8388	4	2	-17	-7
COC1=CC(C)C2CC3OC(=O)CC4C(C)=C(OC)C(=O)C(C2(C)C1=O)C34C (stereo unspecified)	-5	5656	-2	-2	15	1
CCc1c(C)nc(N)nc1N1N=C1SCC#N	1	22462*	-2	-2	2	2
SMILES	GDH-TPI inh	Autofluor counter	FBA Mtb inh	Anthrax LF prot	BoNT-F LC inh	BoNT-A LC inh2
O=C(Nc1ccccc1Cl)c1cc(C2CCCCN2C(=O)c2cccs2)on1 (stereo unspecified)	9	3758	1	1	0	0
O=C1C2C3C=CC(C3)C2C(=O)N1CC1CCCO1 (stereo unspecified)	0	20157*	-1	1	-1	?
CN1CCN(C(=O)c2ccc(-n3cccc3)cc2)CC1	-6	20993*	1	1	-5	?
COc1ccc(CCn2c(=N)c(C(=O)NCCN3CCOCC3)cc3c(=O)n4ccccc4nc32)cc1OC	5	5506	-2	-1	1	0
CC(NC(=O)/C(C#N)=C1\N=C(NC(=O)c2cccs2)c2ccccc21)c1ccccc1 (stereo unspecified)	14	6060	4	15	9	30*
CCN(C(=O)CSc1nc2nc(C)cc(C)n2n1)c1cccc(C)c1	3	16126*	1	-2	2	1
O=C(O)CCn1cc(C2CC(c3ccccc3)=NN2c2ccccc2)c(-c2ccccc2)n1 (stereo unspecified)	9	3791	+	-3	-1	0
Oc1cc(O)cc(-c2cc3ccc(O)cc3o2)c1	0	5776	177*	-2	-1	1
COc1ccc(NC(=O)Cn2c(CCC(=O)O)ccc2-c2ccccc2)cc1	2	4164	7	-5	9	0
CCc1cccc(C)c1NC(=S)NCc1ccc2[nH]c(C)cc2c1	-4	2743	4	-105	-122	40*
Cc1ccc(NC(=S)N/N=C/c2ccc(Cl)c([N+](=O)[O-])c2)cc1	33*	11276	-3	1	-3	-1
Cc1c(C)c2ccc(OC3CCCCC3=O)cc2oc1=O (stereo unspecified)	9	4015	153*	-1	12	1
O=C(NCC(c1cccs1)N1CCOCC1)c1cc2ccccc2oc1=O (stereo unspecified)	7	3857	1	-8	-6	0
CCSc1nnc(NC(=O)c2ccco2)s1	28	3755	1	-5	2	-1
COc1ccc(C(CCN(Cc2ccc(OC)c(OC)c2)C(C)=O)C(C)C)cc1 (stereo unspecified)	-3	3938	3	2	10	-2
COc1cc(-c2nnc(-c3ccco3)o2)ccc1OCc1ccccc1	8	4476	121*	-5	4	0
Cc1cc(-c2ccccc2)nc(N/N=C/c2ccco2)n1	16	24412*	-1	-3	-5	-2
Cn1c(=O)c(=O)n(C)c2cc(S(=O)(=O)N3CCN(c4cccc(C(F)(F)F)c4)CC3)ccc21	8	21964*	-1	0	0	-1
COc1ccc(OC)c(CCNC(=O)c2ccccc2NC(=O)C2=C(C)OCCS2)c1	15	5700	6	-3	1	0
O=c1oc2ccccc2c(N2CCC(c3ccccc3)CC2)c1[N+](=O)[O-]	2	2169	-4	-2	-8	0
Cc1c(CC(=O)NCC(=O)N[C@H](Cc2ccccc2)C(=O)O)c(=O)oc2cc(O)ccc12	28	5094	.	8	1	0
OCCNCC12CC3CC(CC(C3)C1)C2	-3	4527	-2	7	0	0
Cc1ccc2c(c1)N(CCC(=O)N1CCC3(CC1)OCCO3)C(=O)CO2	6	22602*	4	-1	0	0
CC(C)(C)n1ncc2c(=O)n(CC(=O)N3CCc4ccccc43)cnc21	-3	3262	5	2	-6	0
